Source: PubChem BioAssay AID1159580 (chemical genetic matrix, 2015)
Out of some 5,500 compounds screened, about 2,000 (36%) were called active. Roughly 18% stayed inconclusive and do not appear here. Cut-off read from the data, not from the text of the source: active = normalized growth mostly below about 0.91 (no sharp cut-off); inconclusive = no clear call, values can overlap the other calls; inactive = mostly above about 0.92. The list shows a part of the results.

Assay: chemical genetic growth profiling, strain panel (AID 1159580);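 note: tested at 20 µM; growth read once vehicle control cultures reached saturation at 30 °C; 1 = growth at the plate median or of vehicle wells; lower values mean less growth of the strain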
Settings: S. cerevisiae deletion strains, growth OD

Measured: normalized growth

COc1cc(N2C(=O)C=CC2=O)cc(OC)c1OC
active: locus YDL214C, strain PRR2, active compounds read low 0.159 | locus YDR477W, strain SNF1, active compounds read low 0.176 | locus YER123W, strain YCK3, active compounds read low 0.289 | locus YER133W, strain GLC7, active compounds read low 0.226 | locus YFR019W, strain FAB1, active compounds read low 0.378 | locus YGR040W, strain KSS1, active compounds read low 0.191 | locus YGR052W, strain FMP48, active compounds read low 0.156 | locus YHR030C, strain SLT2, active compounds read low 0.385 | locus YHR082C, strain KSP1, active compounds read low 0.147 | locus YJL095W, strain BCK1, active compounds read low 0.302 | locus YJL128C, strain PBS2, active compounds read low 0.553 | locus YJR066W, strain TOR1, active compounds read low 0.133 | locus YKL203C, strain TOR2, active compounds read low 0.357 | locus YLR113W, strain HOG1, active compounds read low 0.156 | locus YNL183C, strain NPR1, active compounds read low 0.143 | locus YOR119C, strain RIO1, active compounds read low 0.311 | locus YPL256C, strain CLN2, active compounds read low 0.129
inactive: locus YAR019C, strain CDC15, active compounds read low 0.924 | locus YBL105C, strain PKC1, active compounds read low 0.958 | locus YBR135W, strain CKS1, active compounds read low 0.95 | locus YBR136W, strain MEC1, active compounds read low 0.935 | locus YBR160W, strain CDC28, active compounds read low 0.958 | locus YDL017W, strain CDC7, active compounds read low 0.975 | locus YDL028C, strain MPS1, active compounds read low 0.958 | locus YDL108W, strain KIN28, active compounds read low 0.952 | locus YDL132W, strain cdc53, active compounds read low 0.94 | locus YDR052C, strain DBF4, active compounds read low 0.959 | locus YDR054C, strain cdc34, active compounds read low 0.947 | locus YDR226W, strain ADK1, active compounds read low 0.928 | locus YFL009W, strain cdc4, active compounds read low 0.968 | locus YFL029C, strain CAK1, active compounds read low 0.915 | locus YFR003C, strain YPI1, active compounds read low 0.989 | locus YFR028C, strain CDC14, active compounds read low 0.928 | locus YGR092W, strain DBF2, active compounds read low 0.967 | locus YHR079C, strain IRE1, active compounds read low 0.955 | locus YIL147C, strain SLN1, active compounds read low 0.982 | locus YJR016C, strain ILV3, active compounds read low 0.973 | locus YKL048C, strain ELM1, active compounds read low 0.947 | locus YKL193C, strain SDS22, active compounds read low 0.939 | locus YMR001C, strain CDC5, active compounds read low 0.928 | locus YMR205C, strain PFK2 (second series), active compounds read low 0.941 | locus YMR277W, strain FCP1, active compounds read low 0.926 | locus YNL006W, strain LST8, active compounds read low 1 | locus YNL020C, strain ARK1, active compounds read low 0.96 | locus YNL161W, strain CBK1, active compounds read low 0.961 | locus YNL207W, strain RIO2, active compounds read low 0.968 | locus YNL222W, strain SSU72, active compounds read low 0.943 | locus YNL307C, strain MCK1 (second series), active compounds read low 0.67 | locus YOL078W, strain AVO1, active compounds read low 0.93 | locus YOR061W, strain CKA2, active compounds read low 0.942 | locus YOR231W, strain MKK1, active compounds read low 0.92 | locus YOR329C, strain SCD5, active compounds read low 0.991 | locus YPL209C, strain IPL1, active compounds read low 0.964 | locus YPR025C, strain CCL1, active compounds read low 0.95 | locus YPR106W, strain ISR1, active compounds read low 0.924 | strain NNK1, active compounds read low 0.977 | strain TSCII, active compounds read low 0.933
